# Only some compounds are listed: those with a hit (about 4.7% of all), similar ones and a draw of the others.
# TRHR agonist: agonists of human TRH receptor; P34981; TRHR cells, calcium flux fluo-8, FDSS agonist mode; activation, % at 2 µM; 360,000 tested, 0.18% active; AID 493084; further: 0% is about no effect
# Target sequence (P34981 whole entry, looked up): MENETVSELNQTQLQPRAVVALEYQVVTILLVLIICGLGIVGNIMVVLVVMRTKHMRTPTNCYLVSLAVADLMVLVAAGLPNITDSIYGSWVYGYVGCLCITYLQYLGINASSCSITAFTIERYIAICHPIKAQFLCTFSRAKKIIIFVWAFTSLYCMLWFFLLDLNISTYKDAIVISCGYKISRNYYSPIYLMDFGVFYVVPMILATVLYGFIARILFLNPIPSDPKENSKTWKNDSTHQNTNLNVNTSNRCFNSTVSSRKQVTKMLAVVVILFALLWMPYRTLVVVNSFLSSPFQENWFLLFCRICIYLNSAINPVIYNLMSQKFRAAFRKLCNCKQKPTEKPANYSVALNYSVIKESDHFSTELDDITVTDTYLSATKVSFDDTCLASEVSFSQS
#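 Steps: seed TRHR cells overnight; add fluo-8 no-wash Ca dye, RT 30 min–1.5 h; record 10 s baseline; pin-transfer compounds; monitor fluorescence 1 cycle/s for the agonist window. Calcium increases flag candidate agonists.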
# TRHR enhancer: allosteric enhancers of human TRH receptor | P34981 | TRHR cells, fluo-8 calcium fluorescence, EC20 TRH enhancement | enhancement, % at 2 µM | 360,000 tested, 0.66% active | AID 493056; in the data active means enhancement above about 30%; further: 0% is about no effect
#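 Enhancer read-out: after compound pinning and an initial kinetic agonist-mode read, an EC20 of TRH (10 nM final) was injected and fluo-8 calcium signal (Ex 480/Em 530) followed at 1 s/cycle for 100 cycles in TRHR-expressing cells.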
# D1 PAM: enhances dopamine response at the human D1 receptor. P21728. HEK293 TREx D1 cells, calcium flux, dopamine EC20 potentiation. potentiation, % at 10 µM. 360,000 tested, 0.036% active; in the data active means potentiation above about 30%; further: 0% is about no effect
# D1 antag: blocks dopamine activation of the human D1 receptor; P21728; HEK293 TREx D1 cells, calcium flux, dopamine EC80; stronger effect = lower value; activity change, negative = inhibition, % at 10 µM; 360,000 tested, 3.2% active; in the data active means activity change below about -30%; further: on the % scale 0 is the no-effect control and ±100 the full control effect
#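 Cells carrying a force-coupled, tetracycline-inducible human D1 receptor report calcium flux. Each well gets a 10 s baseline, compound with 180 s monitoring, then an EC80 dopamine stimulus with a second 180 s kinetic read.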
# D1 agonist: activates the human D1 dopamine receptor. P21728. HEK293 T-REx D1 cells, calcium flux, agonist mode. activation, % at 2 µM. 360,000 tested, 1% active. AID 504660; further: 0% is about no effect
#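 Inducible HEK293 T-REx D1 cells, force-coupled to calcium signalling, were plated at 4000 cells/well with tetracycline and held overnight at 30 C. After no-wash calcium dye loading, compound-evoked calcium rise over 180 s flagged agonists.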
# Active calls of the source: *; ! = not confirmed by another sample. Unless noted, no stated cut-off is given here; in the data, active means activation above about 30%; inactive means the rest.
SMILES,TRHR agonist,TRHR enhancer,D1 PAM,D1 antag,D1 agonist
CN(C)S(=O)(=O)N1C(=O)c2ccccc2C1=O,-1,5,1,10,4
CCOc1ccc(C(=O)Nc2cccc(C)n2)cc1,0,41*,1,-7,1
COc1ccc(S(=O)(=O)CCC(=O)N2CCN(c3ccc(C(C)=O)cc3)CC2)cc1,0,0,-11,-39*,10
CN(Cc1ccon1)C(=O)CC1C(=O)NCCN1Cc1ccccc1C(F)(F)F (configuration not stated),0,2,1,-12,0
CCOC(=O)CSc1nnc(CNC(=O)c2ccc(S(=O)(=O)N3CCOCC3)cc2)n1C,0,-3,-3,-8,8
COc1cc2c(c(OC)c1OC)-c1c(cc3c(c1OC)OCO3)C1OC2[C@@H](C)[C@H]1C (some centres not stated),0,9,-2,-46*,2
O=C(Nc1scc(-c2cccs2)c1C(=O)O)c1cccs1,0,-3,-4,-84*,3
CCOc1ccc(CCNC(=O)c2sc3ncccc3c2-n2cccc2)cc1OCC,-1,6,0,-2,8
Cc1ccc(S(=O)(=O)NC(C)C(=O)OCC(=O)N(C)c2ccccc2)cc1 (configuration not stated),0,6,-10,-31*,0
CC(=O)c1ccc(NC(=O)CSc2ccc3nnc(CCNS(=O)(=O)c4ccc(C)cc4)n3n2)cc1,0,7,-1,-23,1
Cc1cc(N2CCCCC2)nc(N)n1,42*,-5,-1,5,19
CCOc1cc(C2NC(=O)c3c(sc4c3CCN(C)C4)N2)ccc1OC(=O)c1ccccc1Cl (configuration not stated),-1,-1,-1,-14,35*
CSCSC1=C(C#N)C(c2ccc(Cl)cc2)C(C(C)=O)=C(C)N1 (configuration not stated),1,-1,-13,-31*,5
Cc1cccc(N2CCN(C(=O)c3cnn(-c4ccccc4)c3C3CCN(C(=O)OC(C)(C)C)CC3)CC2)c1C,0,9,4,-12,0
COc1cc(-c2n[nH]c(=S)n2/N=C/c2cccn2C)cc(OC)c1OC,19,2,-2,-59*,78*
COc1ccc(CNC(=O)CCC2N=C3c4ccccc4N=C(SCc4ccc(F)cc4)N3C2=O)cc1 (configuration not stated),0,3,0,8,2
CSc1ccc(CCNC(=O)CCc2c(C)nc3c(c(C)nn3-c3ccccc3)c2C)cc1,1,5,2,4,0
CCN(C(=O)COC(=O)c1ccc(OCc2c(C)noc2C)cc1)c1ccccc1,0,1,3,7,2
COc1cccc(CNC(=O)CCc2c(C)nn(-c3ccc(N4CCOCC4)nn3)c2C)c1,0,-2,-7,-5,1
Cc1ccc(C(=O)Nc2nnc(S(=O)(=O)N3CCCc4ccccc43)s2)cc1,0,14,1,10,1
Cc1ccc(/C=N/N2CCN(c3ccc(Cl)cc3)CC2)o1,0,8,-1,-48*,1
CC(C)c1ccc(C(O)c2nc3ccccc3n2C)cc1 (configuration not stated),-1,3,2,-36*,11
CCN(CC)c1ccc2cc(C(N)=O)c(=O)oc2c1,0,4,2,1,32*
CCOC(=O)c1cnc(NCc2ccc(Cl)cc2)c2ccccc12,0,5,-2,12,4
c1ccc(Cc2nnc3sc(-c4cccnc4)nn23)cc1,0,9,7,-7,5
SMILES,TRHR agonist,TRHR enhancer,D1 PAM,D1 antag,D1 agonist
Cc1ccc(S(=O)(=O)N2CCN(c3nc(CN4CCCC4)nc4sc(C)c(C)c34)CC2)cc1,0,1,5,-35*,0
CCCCN(CC)C(=O)CSc1nc2n[nH]c(C)c2c(=N)n1-c1cccc(Cl)c1,-1,-1,-1,2,5
Cc1cccc(OCC(=O)N(Cc2ccc(C(C)(C)C)cc2)Cc2ccco2)c1,5,-2,1,-10,11
O=C(c1ccc(-c2cccc(C(F)(F)F)c2)o1)N1CCCCCCC1,-1,2,1,-40*,0
Cc1cc2c(s1)c1cnn(Cc3ccc(C(C)C)cc3)c(=O)c1n2C,-1,1,-5,2,4
Nc1ccc(Oc2ccc(F)cc2)nc1,0,34*,-5,-18,5
Cc1cc(C)n2c(Nc3cccc(C(F)(F)F)c3)c(-c3ccsc3)nc2n1,-1,4,0,-2,0
COc1ccc(CCNC(=O)CN2C(=O)COc3ccc(S(=O)(=O)N4CCCC4)cc32)c(OC)c1,-1,4,0,-86*!,4
CCOc1ccc(S(=O)(=O)Nc2cccc(C(=O)NCC(c3ccccc3)N(C)C)c2)cc1 (configuration not stated),4,-3,2,8,35*
COC(=O)N/N=C/c1cc(N=Nc2ccccc2)ccc1O,0,-7,-6,-34*,5
C#CCN(C)Cc1ccccc1,-1,-7,-2,13,1
CCc1ccc(-n2nc(C)c3c(C(=O)Nc4ccc(Cl)cc4)cc(C)nc32)cc1,1,-12,-4,-4,4
Cc1ccc(NC(=O)c2cc(S(=O)(=O)N3CCc4ccccc43)cn2C)c(Cl)c1,0,-3,-3,9,3
O=C(COc1ccc(Br)cc1)N1CCCCCC1,0,-1,-3,-8,0
Cc1cccc(C(C)C)c1NC(=O)Cn1c(=O)oc2cc(S(=O)(=O)N3CCCC3)ccc21,-1,-2,-2,1,-1
O=C(NC1CC1)c1sc2ccccc2c1Cl,-1,-1,-4,-2,1
CCc1ccccc1N1CC(c2nc3ccccc3n2CCC2CCCCC2)CC1=O (configuration not stated),0,-9,4,26,12
CC1c2[nH]c3ccccc3c2CCN1C(=O)Nc1ccccc1 (configuration not stated),1,-4,-5,-36*,13
CCOC(=O)c1cccc(NC(=O)Nc2ccc3c(c2)N(C)C(=O)c2ccccc2S3)c1,0,1,-1,2,0
COc1ccc(C)cc1Nc1n[n+](C)c(-c2ccc(O)cc2O)s1,0,13,-7,-30*,0
O=C(/C=C/c1cccc(OCc2ccccc2)c1)c1cccnc1,0,-10,-7,-37*,9
COc1ccc(NC(=O)CSCc2cnn(-c3ccccc3)c2-n2cccc2)cc1,-1,2,-2,2,0
Cc1ccc(C)c2sc(NC(=O)CN3C(=O)CCC3=O)nc12,-1,19,7,-45*,3
CC(C)NS(=O)(=O)c1ccc(NC(=O)C(C)Oc2ccc(C(=O)c3ccccc3)cc2)cc1 (configuration not stated),17,-9,3,-16,136*

# High-throughput results deposited in PubChem BioAssay by National Center for Advancing Translational Sciences (NCATS).
